# Whole data set: some 9,900 sequences, median “r (bound/input frequency ratio)” near 0.7, cut for the highest 2% near 6.5. Many of the other results were omitted from the sample, so the highest values are more common in it than they were.
# B1: ENSMUSG00000031028.668|Tub (ssRNA)
# RNA: GGGAGUUCUACAGUCCGACGAUCGCUUCGAUAUCCGCAUGCUAGGCAAAAUUUCUCUAGCUGAGAGCACACUUAGCCAGUUUUCACGCCUAGAACAUAUAUGUCGAUUUGCACAUGAUUGUCUUUUCCUAUUUUGGAGUGGUCAGACAUUUUAUUUUUGUUCAAAAUUAUCUGGAGUUUUAGACAAACUUGCAAAACUGUGCUUUUAUUAAGUGACUUUUUGAAUAAACUUUUUGGUAUUCUGAAGCAAAUGUAUUUAUUUAUUGGUAUGUGCAAUGACAAACUUGGUAUUUUCCCAUAAUGACUCUUGCGGUCGCACUAGUGUGGAAUUCUCGGGUGUCAAGG
# B2: ENSMUSG00000061578.140|Ksr2 (ssRNA)
# RNA: GGGAGUUCUACAGUCCGACGAUCGCUUCGAUAUCCGCAUGCUAGGCUGUGGCAAGAGAGUUCUGGUGUGUUCUCUCUGUGGGGCUAGCAAUGCCGGGGUUAAGUUCUCCCUCGGUGAUGGAGACGGUCCUGGGUAUGCAUGAUGGGUUACAUGGGUGUGUGUGUGUGUGUAACUGUUUACAAUGGUCUCCCUGCCUCUCACGGGCUGUGUUCCAGGAGAAUGCACAUAGAGAGGUUCUGUGGUCUCUGCUGUCGCCUGGUGCUGAAUCCUGAGUGGUUUCCCCACUGAGGACCCUGUGACCCUCUCUUGCGGUCGCACUAGUGUGGAAUUCUCGGGUGUCAAGG
# B3: ENSMUSG00000061578.854|Ksr2|32:36 (ssRNA)
# RNA: GGGAGUUCUACAGUCCGACGAUCGCUUCGAUAUCCGCAUGCUAAGAGCAAUACAGGAAAAGGUCAGGGGUGAGAACACACAUUGCCACUUCCUCCAGCUAGGACCUUUGAGCAUCACAUUGUGAAGCCAUCCAGGGACUUGGGGGUUAGGUCAGAGGUAUCAAUACAUCUCCGGAAACAUCGUCACAGAUACCUAGAGGUACUUCAUUGAUCCCUUGAAAAGCAUGUCUUAAUUCUGUUAAGAUGUCAAUCAAGAUUACACAUCUCACUGCUUCACAGGCCAUCAGGGCCCCAUUCUGAGGUCCUCUUGCGGUCGCACUAGUGUGGAAUUCUCGGGUGUCAAGG
# B4: ENSMUSG00000090935.379|Synj2bp (ssRNA)
# RNA: GGGAGUUCUACAGUCCGACGAUCGCUUCGAUAUCCGCAUGCUAAGAUGCAGGGAUAUUGGUGAGGUGGGAGCUGUCCUGUUUAUGUAACAUCUAAGUUGGUUUUAGAGUACUGAGGAUAGUUGAACCAAGCCUAUUUUUUUUCCACUUUAACAAAAUAAUUUCCUUCUUUUCAGUAAAUUGGCCAGACUAUUAUUUUGACAUAAGAUUAUGAAGAGUUUUCCCGACAGUCUAGCAGUCACUUAACAGAUGUUGAUUGCACAUUAGUUUUGUCAGGACACCUUUAUAAAAAGAGAAAUGCACAUCUCUUGCGGUCGCACUAGUGUGGAAUUCUCGGGUGUCAAGG
# B5: ENSMUSG00000061578.1219|Ksr2 (ssRNA)
# RNA: GGGAGUUCUACAGUCCGACGAUCGCUUCGAUAUCCGCAUGCUACAGCAUGCUUCACUCUAUGAAUGAGCCGCUGGGAUAUUGACAUGGAGAUGUGUUGAUGGAAAAAGCCUCCACACCCAACAUAACUCUCCAGAGAGAUAUUGAAAGUGAUGGGCAGAGAGUCUGACAAUGACCCAGGGGUCAUUGUGAGUCCUAGGCUGAAUCUGUAAUGGGGUCCAAAGUGCAGGAGAGACUGCAUUCACCUUGUUGGUGGGGUGGGGCUUCUUUCAUUACUUUAAGUAUCUGUAUGGGCUUGAGGCAUGCUCUUGCGGUCGCACUAGUGUGGAAUUCUCGGGUGUCAAGG
# B6: ENSMUSG00000090935.669|Synj2bp (ssRNA)
# RNA: GGGAGUUCUACAGUCCGACGAUCGCUUCGAUAUCCGCAUGCUAUGGAGUGAGAUGAGUGUGUGCCAGCCAGCAACUCUGUCCUUCUAGGUAACUGGUUCAUGCUGAACCUUGAGAUUCACCACUGUCAGGAGCUCUCUCUCUCUGCUUAGAAUCAUCCAGACAGCGGGCUGGUCAGCCCACAUUAAAUAAGAACAUGUGGGACUAGAAUUCAGUCAACAAUGACAUGUUUCAUCAGGUGGUUAAAAUGUACAGAUUCUGUUGGAAAUGUUCCAUGGUAUUUCAAUAGCCAGAAUGAAGAACUGCUCUUGCGGUCGCACUAGUGUGGAAUUCUCGGGUGUCAAGG
# B7: ENSMUSG00000061578.1443|Ksr2 (ssRNA)
# RNA: GGGAGUUCUACAGUCCGACGAUCGCUUCGAUAUCCGCAUGCUAGCAAGUAGGAUGGAUGGAUGAGUGAGUGGAUAGGUAGGUAUAUAAAUGGAUGGAUGGGUGAUGGAUGGGUAAAUGAAUGGAUAGGUAUGUGAAUGAAUGGAUGAUGGAUGAAUGGAUGGGUAGGUGGGUAGAUAGGUAUAUGAAUGAAUGGAUGAAUGGAUGGGUGAAUGGAUGGAUAGGUAUGUGAAUAAAUGGAUGGAUGGAUGGAUUGAUUUGUGAAUGAAUGGAUGAAUGGAUGGGUAGGUGGGUGGAUGCAUAGGCUCUUGCGGUCGCACUAGUGUGGAAUUCUCGGGUGUCAAGG
# B8: ENSMUSG00000061578.1449|Ksr2 (ssRNA)
# RNA: GGGAGUUCUACAGUCCGACGAUCGCUUCGAUAUCCGCAUGCUAGGUAUAUAAAUGGAUGGAUGGGUGAUGGAUGGGUAAAUGAAUGGAUAGGUAUGUGAAUGAAUGGAUGAUGGAUGAAUGGAUGGGUAGGUGGGUAGAUAGGUAUAUGAAUGAAUGGAUGAAUGGAUGGGUGAAUGGAUGGAUAGGUAUGUGAAUAAAUGGAUGGAUGGAUGGAUUGAUUUGUGAAUGAAUGGAUGAAUGGAUGGGUAGGUGGGUGGAUGCAUAGGCAAGUAGAUGAAUGAAUAUGUGGGUAGAAGGGUGAGCUCUUGCGGUCGCACUAGUGUGGAAUUCUCGGGUGUCAAGG
# B9: ENSMUSG00000061578.1454|Ksr2 (ssRNA)
# RNA: GGGAGUUCUACAGUCCGACGAUCGCUUCGAUAUCCGCAUGCUAGGGUAAAUGAAUGGAUAGGUAUGUGAAUGAAUGGAUGAUGGAUGAAUGGAUGGGUAGGUGGGUAGAUAGGUAUAUGAAUGAAUGGAUGAAUGGAUGGGUGAAUGGAUGGAUAGGUAUGUGAAUAAAUGGAUGGAUGGAUGGAUUGAUUUGUGAAUGAAUGGAUGAAUGGAUGGGUAGGUGGGUGGAUGCAUAGGCAAGUAGAUGAAUGAAUAUGUGGGUAGAAGGGUGAGUGGGUGGAUGAAUGGAUGGAUAGGUUGGUACUCUUGCGGUCGCACUAGUGUGGAAUUCUCGGGUGUCAAGG
# B10: ENSMUSG00000090935.713|Synj2bp (ssRNA)
# RNA: GGGAGUUCUACAGUCCGACGAUCGCUUCGAUAUCCGCAUGCUAAAGUCCAGAGCUCUGCUCUCUGAGCAUCUGCCCCAGAUACAGAGGCAGAGUAUGAAGUGGAACAUUGUUUUAUUCCUAGGUGCUCAGGACAGACUGAUCAACCUCCAGUAACAUAUGUGGUUAGUAAGUGCUUCAGCUUGUGUAGCCAUUAAUAACCAAGUCAUAGGAUUGUGAAUCUAAAAUACUCCUGGGUAAAAUUUGUAUUAGAAUGGAAAAAAAAAUGAGGGUCAGAAAGGUGAGCUAACUUCAAGUUAGAUACUCUCUUGCGGUCGCACUAGUGUGGAAUUCUCGGGUGUCAAGG
# B11: ENSMUSG00000031028.413|Tub (ssRNA)
# RNA: GGGAGUUCUACAGUCCGACGAUCGCUUCGAUAUCCGCAUGCUACCCCUCUUCUUUUUGGUCCUUGGCUGGGUAGCAAAUUGGUGAGAAGAGCAGCCUAGUCUGUAAGAGUGCAGGGCAGCUGGAACCUUAGGCAGCUCCUCUGUAUGCUACCGGCUCCACACCCUAACACUCUCCACCCUCUGCUCCAAACCAGUUCUUCUGCAGAGUGGUGAUGUUAGCUUCCCCAGCUCCUCUCCAAGUCUAGCUUUUUCUGUCCUUCUGGCUCCAAGGUGCUCUGUGUCUGUGUGUGUGUGUCUGUCUGUCUCUUGCGGUCGCACUAGUGUGGAAUUCUCGGGUGUCAAGG
# B12: ENSMUSG00000031028.410|Tub (ssRNA)
# RNA: GGGAGUUCUACAGUCCGACGAUCGCUUCGAUAUCCGCAUGCUAAGAUCCCUUACCCCUCAUCCCCUCUUCUUUUUGGUCCUUGGCUGGGUAGCAAAUUGGUGAGAAGAGCAGCCUAGUCUGUAAGAGUGCAGGGCAGCUGGAACCUUAGGCAGCUCCUCUGUAUGCUACCGGCUCCACACCCUAACACUCUCCACCCUCUGCUCCAAACCAGUUCUUCUGCAGAGUGGUGAUGUUAGCUUCCCCAGCUCCUCUCCAAGUCUAGCUUUUUCUGUCCUUCUGGCUCCAAGGUGCUCUGUGUCUGUCUCUUGCGGUCGCACUAGUGUGGAAUUCUCGGGUGUCAAGG
# B13: ENSMUSG00000031028.412|Tub (ssRNA)
# RNA: GGGAGUUCUACAGUCCGACGAUCGCUUCGAUAUCCGCAUGCUACCUCAUCCCCUCUUCUUUUUGGUCCUUGGCUGGGUAGCAAAUUGGUGAGAAGAGCAGCCUAGUCUGUAAGAGUGCAGGGCAGCUGGAACCUUAGGCAGCUCCUCUGUAUGCUACCGGCUCCACACCCUAACACUCUCCACCCUCUGCUCCAAACCAGUUCUUCUGCAGAGUGGUGAUGUUAGCUUCCCCAGCUCCUCUCCAAGUCUAGCUUUUUCUGUCCUUCUGGCUCCAAGGUGCUCUGUGUCUGUGUGUGUGUGUCUCUCUUGCGGUCGCACUAGUGUGGAAUUCUCGGGUGUCAAGG
# B14: ENSMUSG00000031028.415|Tub (ssRNA)
# RNA: GGGAGUUCUACAGUCCGACGAUCGCUUCGAUAUCCGCAUGCUAUUGGUCCUUGGCUGGGUAGCAAAUUGGUGAGAAGAGCAGCCUAGUCUGUAAGAGUGCAGGGCAGCUGGAACCUUAGGCAGCUCCUCUGUAUGCUACCGGCUCCACACCCUAACACUCUCCACCCUCUGCUCCAAACCAGUUCUUCUGCAGAGUGGUGAUGUUAGCUUCCCCAGCUCCUCUCCAAGUCUAGCUUUUUCUGUCCUUCUGGCUCCAAGGUGCUCUGUGUCUGUGUGUGUGUGUCUGUCUGUGUGUGUGUGUGUCUCUUGCGGUCGCACUAGUGUGGAAUUCUCGGGUGUCAAGG
# B15: ENSMUSG00000031028.414|Tub (ssRNA)
# RNA: GGGAGUUCUACAGUCCGACGAUCGCUUCGAUAUCCGCAUGCUAUUCUUUUUGGUCCUUGGCUGGGUAGCAAAUUGGUGAGAAGAGCAGCCUAGUCUGUAAGAGUGCAGGGCAGCUGGAACCUUAGGCAGCUCCUCUGUAUGCUACCGGCUCCACACCCUAACACUCUCCACCCUCUGCUCCAAACCAGUUCUUCUGCAGAGUGGUGAUGUUAGCUUCCCCAGCUCCUCUCCAAGUCUAGCUUUUUCUGUCCUUCUGGCUCCAAGGUGCUCUGUGUCUGUGUGUGUGUGUCUGUCUGUGUGUGUCUCUUGCGGUCGCACUAGUGUGGAAUUCUCGGGUGUCAAGG
# B16: ENSMUSG00000031028.411|Tub (ssRNA)
# RNA: GGGAGUUCUACAGUCCGACGAUCGCUUCGAUAUCCGCAUGCUACUUACCCCUCAUCCCCUCUUCUUUUUGGUCCUUGGCUGGGUAGCAAAUUGGUGAGAAGAGCAGCCUAGUCUGUAAGAGUGCAGGGCAGCUGGAACCUUAGGCAGCUCCUCUGUAUGCUACCGGCUCCACACCCUAACACUCUCCACCCUCUGCUCCAAACCAGUUCUUCUGCAGAGUGGUGAUGUUAGCUUCCCCAGCUCCUCUCCAAGUCUAGCUUUUUCUGUCCUUCUGGCUCCAAGGUGCUCUGUGUCUGUGUGUGUCUCUUGCGGUCGCACUAGUGUGGAAUUCUCGGGUGUCAAGG
# Target: TDP-43 (Homo sapiens, UniProt Q13148 1-414)
# Assay: RNA Bind-n-Seq with designed 260-mer pool; 25 mM Tris-HCl, 150 mM KCl, 3 mM MgCl2, BSA (printed 500 mg/mL), 20 units/mL SUPERase IN; pH not stated; 500 nM RNA pool, 1 h, 4 C; TDP-43 5, 50, 500 nM; high values mean tight binding
# Conditions: protein: recombinant; tags: SBP (GST cleaved off with PreScission; pGEX-GST-SBP)
# Procedure, shortened: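 The incubation lasted 1 h at 4 °C and used 500 nM of an in vitro-transcribed 260-nt 3′ UTR oligo pool with recombinant SBP-tagged TDP-43 at 5, 50 or 500 nM immobilized on streptavidin beads. It took place in 25 mM Tris-HCl, 150 mM KCl, 3 mM MgCl2, BSA and SUPERase IN. Bound RNA was washed, eluted with biotin, converted to cDNA, PCR-amplified and sequenced to give R, each oligo's normalized abundance in the bound sample divided by that in input. Two independent protein batches provided the duplicates.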
# Sequence of TDP-43 (Q13148 whole entry): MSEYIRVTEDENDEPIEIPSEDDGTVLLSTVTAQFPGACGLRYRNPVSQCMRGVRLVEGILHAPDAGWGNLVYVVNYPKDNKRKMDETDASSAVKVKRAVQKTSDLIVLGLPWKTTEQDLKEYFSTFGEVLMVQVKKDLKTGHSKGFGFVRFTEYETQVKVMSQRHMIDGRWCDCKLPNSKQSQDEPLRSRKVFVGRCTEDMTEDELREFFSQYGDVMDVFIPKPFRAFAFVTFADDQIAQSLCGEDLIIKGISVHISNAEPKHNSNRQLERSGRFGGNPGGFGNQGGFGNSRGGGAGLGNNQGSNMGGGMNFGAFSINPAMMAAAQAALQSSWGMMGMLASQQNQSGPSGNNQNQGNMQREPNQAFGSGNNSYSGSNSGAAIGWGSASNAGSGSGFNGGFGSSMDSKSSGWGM
row,Binder,binding signal
1,B1,0.159 R (bound/input frequency ratio)
2,B2,5.07 R (bound/input frequency ratio)
3,B3,0.103 R (bound/input frequency ratio)
4,B4,0.043 R (bound/input frequency ratio)
5,B5,0.535 R (bound/input frequency ratio)
6,B6,1.53 R (bound/input frequency ratio)
7,B7,9.18 R (bound/input frequency ratio)
8,B8,3.93 R (bound/input frequency ratio)
9,B9,2.48 R (bound/input frequency ratio)
10,B10,1.85 R (bound/input frequency ratio)
11,B11,3.56 R (bound/input frequency ratio)
12,B12,1.11 R (bound/input frequency ratio)
13,B13,2.36 R (bound/input frequency ratio)
14,B14,6.65 R (bound/input frequency ratio)
15,B15,6.55 R (bound/input frequency ratio)
16,B16,1.34 R (bound/input frequency ratio)

# Reference: article PMC12864922, “TDP-43 directly inhibits mRNA accumulation in neurites through modulation of mRNA stability”
